Screening data deposited in PubChem BioAssay by ICCB-Longwood Screening Facility, Harvard Medical School.
The full list was thinned out, with hits kept by preference.
Sa growth 42C = blocks Staphylococcus aureus growth | AID 720641 | 0.53% of 170,000 active | relative growth, % (no concentration beside the values) | S. aureus RN4220 growth, OD600, 20 h, 42 °C; stronger effect = lower value;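 active = relative growth at most 50% at the other temperature and 20+ points below 30 °C, or under 10% at both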
Sa helicase inh = S. aureus DNA helicase inhibition; 0.05% of 120,000 active; purified S. aureus helicase, fluorescence unwinding assay; inhibition, % (test concentration not listed); in the data active = inhibition above about 25%, passing the limit was not always enough;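 note: 0% = mean of negative control wells and 100% = mean of positive control wells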
* marks the source's active call; other numbers are inactive results; . = no result shown; ! = not active in a repeat.

SMILES	Sa growth 42C	Sa helicase inh
Cc1cccc2nc(-c3ccccn3)c(Nc3ccccc3)n12	102.7	.
COc1cc(C2c3c(-c4cc(C)ccc4O)n[nH]c3C(=O)N2Cc2ccco2)cc(OC)c1OC (configuration not stated)	107.2	.
C(=Nc1cccnc1)c1ccccc1	102.7	-17.0
CC(=O)N1C(c2ccccc2)SC(C)(C)C1C(=O)O (configuration not stated)	90.7	.
CN1CCN(CCNC(=O)C2c3ccccc3C(=O)N(C3CCCC3)C2c2cccs2)CC1 (configuration not stated)	87.8	-20.0
COc1cccc(Cn2nnc3c(=O)[nH]c(C4CCN(C(=O)c5ccccc5)CC4)nc32)c1	0.8*	8.0
O=C(/C=C/c1cn(-c2ccccc2)nc1-c1cc2ccccc2o1)N1CCOCC1	82.7	0.0
O=C(c1ccccc1)N1CCC(c2nc3c(nnn3Cc3ccccc3)c(=O)[nH]2)CC1	2.9*	-1.0
CCOC(=O)c1cccc(NC2c3ncccc3C(=O)N2c2ccc(C)cc2)c1 (configuration not stated)	103.4	9.0
COCCNC(=O)c1nc(-c2ccc(C(F)(F)F)cc2)no1	107.9	0.0
CCOc1ccc(CCNC(=O)Cn2sc3nc(C)cc(C)c3c2=O)cc1	6.2*	24.0
CCOc1ccc(NC(=O)CSc2ncnc3ccccc23)cc1	.	-22.0
O=S(=O)(c1ccc(F)cc1)N1CCc2ccccc21	.	-17.0
COC(=O)c1nc2ccccc2n1Cc1ccc(C)cc1	45.3*	-12.0
C=C(C)Cn1c(=S)[nH]c2c(c1=O)C(C)(C)Cc1ccccc1-2	99.7	26.0
O=c1oc2ccccc2cc1-c1nnc(-c2cccc3ccccc23)o1	120.0	16.0
O=C(OCC(=O)N1CCCC1=O)c1ccc2c(c1)OCO2	.	13.0
N[C@@H](C(=O)N[C@@H]1C(=O)N2C(C(=O)O)=C(CSc3cn[nH]n3)CS[C@H]12)c1ccc(O)cc1 (tested in a mixture with another compound)	27.4*	.
CC(=O)N1CCN(CCNC(=O)c2ccncc2)CC1	107.0	15.0
Cn1c(=N)n(CC(=O)c2ccc(-c3ccccc3)cc2)c2ccccc21	117.4	8.0
Cc1oc2c(c1C(=O)NCCc1ccccc1)C(=O)c1ccccc1C2=O	15.1	4.0
Cc1oc2c(c1C(=O)N1CCCCC1)C(=O)c1ccccc1C2=O	39.4	-4.0
COc1ccc(/C=C(\C#N)c2ccc(C)cc2)cc1	43.5*	.
O=C(OCc1ccc(F)cc1)c1cc(-c2ccco2)nc2ccccc12	6.6*	1.0
CSc1nc2scc(-c3cccs3)c2c(=O)n1CC(C)C	104.8	15.0
SMILES	Sa growth 42C	Sa helicase inh
O=C(/C=C/C=C/c1ccccc1)c1ccncc1	1.0*	0.0
CC1Cn2cc(C(=O)N3CCCc4ccccc43)c(=O)c3c(Cl)ccc(c32)O1 (configuration not stated)	88.3	27.0
CCN1C=C/C(=C\c2cc[n+](CC)c3ccccc23)c2ccccc21	5.5*	82.0*
CCN1/C(=C/c2sc3ccccc3[n+]2CCO)Sc2ccccc21	28.4	44.0*
CN1CCN(Nc2nc3c(c(=O)[nH]c(=O)n3C)n2Cc2ccc(F)cc2)CC1	79.6	-4.0
NC(N)=NC(N)=Nc1cccc(C(=O)O)c1	122.8	-12.0
CC12CCC(=O)N1C(C(=O)OCN1C(=O)c3ccccc3C1=O)CS2 (configuration not stated)	92.2	-11.0
COCCNC(=O)c1c[nH]n2c(=O)c(Cc3ccc(Cl)cc3)c(C)nc12	79.4	14.0
O=C(Cc1ccccc1)NC1CCN(C(=O)C2CCCCC2)CC1	99.7	-5.0
Cc1nc2c(C(=O)NCCc3ccccc3)c[nH]n2c(=O)c1Cc1ccccc1F	0.7*	.
COc1cccc(NC(=O)c2cc3cc4c5c(c3oc2=N)CCCN5CCC4)c1	94.2	-102.0
Cc1onc(-c2ccccc2Cl)c1C(=O)N[C@@H]1C(=O)N2[C@@H]1SC(C)(C)[C@@H]2C(=O)O	0.0*	.
CC1(C)S[C@@H]2[C@H](NC(=O)[C@H](N)c3ccccc3)C(=O)N2[C@H]1C(=O)O	-0.9*!	.
COc1cccc(Cn2nnc3c(=O)[nH]c(C4CCCN(C(=O)c5ccc(C)cc5)C4)nc32)c1 (configuration not stated)	79.4	.
c1ccc(-c2c(-c3ccccc3)n(Cc3ccco3)c3ncnc(NCCCn4ccnc4)c23)cc1	0.1*	-19.0
Cc1nc2c(C(=O)NCCc3ccc(Cl)cc3)c[nH]n2c(=O)c1Cc1ccc(Cl)cc1	1.2*	.
O=C(C1CCN(c2ccc(-c3cccs3)nn2)CC1)N1CCN(Cc2ccc3c(c2)OCO3)CC1	112.4	8.0
COc1ccc(N2CCN(C(=O)CN(C)CC(=O)Nc3cccc(F)c3)CC2)cc1	100.7	-4.0
CCN1CCCC1CNCC(=O)Nc1ccc(C)c(Br)c1 (configuration not stated)	97.9	0.0
O=c1c2c(-c3ccc(Cl)cc3)csc2ncn1-n1cccc1	97.3	-10.0
CC(C)OC(=O)C(N)c1ccccc1 (configuration not stated)	95.2	18.0
O=C(Nc1ccccc1)Nc1ccc2snnc2c1	13.5	13.0
COC(=O)C1CNCCS1 (configuration not stated)	85.6	-12.0
OC1CCCN(CC(O)COc2c(Cl)cccc2Cl)C1 (configuration not stated)	108.8	-14.0
O=c1[nH][nH]c(=S)n2nc(-c3ccccc3)cc12	79.9	9.0
SMILES	Sa growth 42C	Sa helicase inh
O=C(Cc1cccc2ccccc12)NC1CC1	101.3	-3.0
CCOc1cccc(C2c3c(-c4cc(C)ccc4O)n[nH]c3C(=O)N2Cc2ccco2)c1 (configuration not stated)	35.5*	.
COC(=O)c1c2c(n3ccccc13)C(=O)c1ccccc1C2=O	.	-65.0
Cc1ccc(Nc2nc(C(=O)N(C)Cc3ccccc3)cs2)cc1	131.2	-7.0
C=C(C)COc1ccc2c(CC)cc(=O)oc2c1OCC(=C)C	119.1	18.0
C/C(=N\NC(=O)Cc1cc(=O)[nH][nH]1)c1ccco1	78.6	20.0
O=C1NC(=O)/C(=C\C=C\c2ccccc2)S1	.	7.0
CCn1cc(C(=O)O)c(=O)c2cc(F)c(N3CCN(C)CC3)cc21	-0.9*	-28.0
COc1ccc(OC(=O)C=C(C)C)cc1	101.3	18.0
Clc1ccc(OCCn2ccnc2)c(Br)c1	3.1*	9.0
Cc1oc2c(c1C(=O)NC(C)(C)C)C(=O)c1ccccc1C2=O	5.7*	-13.0
C[C@@H]1CN(c2c(F)c(N)c3c(=O)c(C(=O)O)cn(C4CC4)c3c2F)C[C@H](C)N1	-0.1*	.
COc1ccc(CCNC(=O)Cn2cnc3c(cnn3-c3ccccc3)c2=O)cc1OC	105.2	6.0
O=C1CCC(C(=O)OCC(=O)N(C2CCCCC2)C2CCCCC2)=NN1	68.7	10.0
CC1CCCC(C)N1C(=O)COC(=O)c1cc(C(F)(F)F)cc(C(F)(F)F)c1 (configuration not stated)	107.8	-7.0
CCCN(CCC)C(=O)C1=C(C)C(=O)OC12CCC(C)CC2 (configuration not stated)	95.0	18.0
CCCc1nnc(NC(=O)C(CC)Sc2nc(N)cc(=O)[nH]2)s1 (configuration not stated)	88.2	7.0
CN(C)c1ccc2sc(=S)[nH]c2c1	44.2	-9.0
Cn1nnnc1SCC1=C(C(=O)O)N2C(=O)C(NC(=O)C(OC=O)c3ccccc3)C2SC1 (configuration not stated)	-0.7*	.
CN1/C(=C/C=C/c2oc3ccccc3[n+]2C)Oc2ccccc21	-1.0*	-98.0
C=CC1=C(C(=O)O)N2C(=O)[C@@H](NC(=O)/C(=N\O)c3csc(N)n3)[C@H]2SC1 (stereo in doubt)	-0.4*	.
O=C(CN1CSCC1=O)Nc1cc(C(F)(F)F)ccc1NC1CCCCC1	128.3	2.0
O=C(Nc1ccccc1)Nc1ccc2nnsc2c1	2.4*	.
CCn1c2ccccc2c2cc(C(N)=O)ccc21	86.2	10.0
O=C(O)C1=C(CSc2nnnn2CS(=O)(=O)O)CS[C@@H]2C(NC(=O)[C@H](O)c3ccccc3)C(=O)N12 (some centres not stated)	-0.7*	.
COc1ccc(CCn2cc3c(c2-c2ccccc2)c(=O)n(C)c(=O)n3C)cc1OC	99.6	-1.0
Cc1cc(C(=O)/C(C#N)=N/Nc2cccc(Cl)c2)n(C(C)(C)C)n1	5.4*	21.0
Cc1ccc(-c2cc(C(F)F)nc(NCc3ccco3)n2)cc1	105.7	19.0
